# According to PubChem BioAssay AID1850 (Southern Research Specialized Biocontainment Screening …, 2009):
# Screen size: about 310,000 compounds; about 1,000 (0.32%) were called active. Not all results are given here. Potency and affinity values are given separately. Values without a mark were called inactive. The rule behind the calls is not given here.
# Assay: PhoP regulon inhibitors, Salmonella typhi PhoP promoter GFP reporter, confirmatory (AID 1850);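 note: 0% = induced wells with vehicle and 100% = uninduced wells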
# Details: fluorescence, 4 h, at 50 µM, active compounds read high
row,SMILES,inhibition [%]
1,c1ccc(C[C@H]2CNCCN2CC2(c3ccccc3)CC2)cc1,-6.5
2,Cc1cc2oc(C(=O)NCc3ccccc3)cc(=O)c2cc1C,-12.8
3,CC1=NNC(=O)/C1=C\c1cn(-c2ccccc2)nc1-c1ccccc1,10.4
4,CC1=C(C(=O)Nc2ccc(C)cc2C)C(c2cccs2)NC(=S)N1 (stereo not drawn),2.73
5,O=C(Nc1ccccc1)N1CCCN(Cc2ccccc2F)C1,14
6,O=C(Nc1ccc(Cl)cc1)N1CCCN(Cc2ccc(F)cc2)C1,0.26
7,CC1CN(c2oc(-c3ccco3)nc2C#N)CC(C)O1 (stereo not drawn),6.8
8,C/C(=N\N=C(N)N)c1cccc(Cl)c1,9.67
9,C/C(=N\N=C(N)N)c1ccc(Cl)cc1,-0.0633
10,O=C(CNS(=O)(=O)c1ccccc1)N1CCc2ccccc2C1,-1
11,Cn1c(=O)c2c(nc(NCC3CCCO3)n2Cc2cccc(Br)c2)n(C)c1=O (stereo not drawn),2.34
12,CN(C)S(=O)(=O)N1CCN(c2ccc([N+](=O)[O-])c(NC3CC3)c2)CC1,-5.83
13,CN(C)C(=O)C[n+]1ccc(/C=N/O)cc1,-5.57
14,CCCCCCCCCC[n+]1cccc(C(=O)N(CC)CC)c1,8.08
15,CC(C)(C)C(=O)C[n+]1ccc(C(N)=O)cc1,-7.77
16,CCCCCCCC[n+]1cccc(C(=O)N(CC)CC)c1,-7.45
17,NC(=O)C[n+]1ccc(/C=N/O)cc1,-7.01
18,CCN(CC)C(=O)C[n+]1ccc(C(N)=O)cc1,-3.67
19,O=C(c1ccc(F)cc1)N1CCN(C2CC3CCC2C3)CC1 (stereo not drawn),-3.63
20,O=C(Nc1ccc2ccccc2n1)c1ccccc1Br,-4.26
21,CCC(C)NC(=O)CCC(=O)NNc1nc2ccccc2c2nc(C)nn12 (stereo not drawn),10.9
22,CCn1cc(NC(=O)CCl)c(C)n1,-1.91
23,CC(C)(C)OC(=O)N1CCC(c2c(C(=O)NCC3CCN(C4CCCC4)C3)cnn2-c2ccccc2)CC1 (stereo not drawn),4.93
24,Oc1ccc(/C=N/Nc2nccnc2Cl)cc1,-3.22
25,Oc1ccccc1/C=N/Nc1nccnc1Cl,-1.82
26,O=C(COc1ccc(Br)cc1)N(Cc1ccccc1)c1ccccn1,12.3
27,COc1ccc(NC(=O)CSCC(=O)N(C)CC(=O)Nc2ccc(Cl)c(C(F)(F)F)c2)cc1,5.95
28,O=C(CCN1C(=O)c2ccccc2S1(=O)=O)N1CCN(c2cccc(Cl)c2)CC1,0.17
